Assay outcomes from PubChem.
KCNH2 3.1 inh – KCNH2 3.1 (human) potassium channel inhibition; 340,000 compounds, 0.95% hits; AID 720553; U2OS KCNH2 3.1, thallium flux FluxOr; active compounds read low; activity change, % (tested at about 1.8 µM);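 active means maximum activity change below -70%; inconclusive means maximum activity change from -70% to -50%; inactive means maximum activity change above -50%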;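 further: thallium influx rate constant from kinetic fluorescence after stimulation buffer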
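Channel expression came from 3.1 mutant virus (1.77 x 10^8 /mL) applied to suspended U2OS cells for 4 h. Flux was tracked with FluxOr dye plus Red40 quencher, and kinetic rate constants normalized to controls.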
RGS4 inh – human RGS4 inhibition | Potency, µM (highest dose often 114 µM), without a hit: at the top dose activity change, negative = inhibition, most hits filed as inhibitors | P49798 | 390,000 compounds, 0.039% hits | Transcreener GDP fluorescence polarization, RGS4-accelerated GTP hydrolysis; further: potency means the concentration at half of the fitted maximal effect; nearly all actives have a fitted effect of over 75% in size
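MLSMR compounds (23 nl, pin-transferred) preincubated 10 min at room temperature with a 500nM (2x) first reagent, then RGS4 at 900nM (2x) plus Transcreener GDP mix added; fluorescence polarization (620/688 nm) read before and after 90 min at 30 °C.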
Pin1 inhibitor – blocks the human prolyl isomerase Pin1. Pin1 FP peptide displacement, HiFluor488, 10 min. 390,000 compounds, 0.009% hits. Q13526. Potency, µM (doses to about 115 µM), inactives show at the top dose activity, negative = inhibition, most hits filed as inhibitors. AID 504891; active means well fitted inhibition curve with a large enough effect in the polarisation, with a control signal flat, not every such curve was filed as active; inconclusive means small, poorly fitted or top-dose-only effect, or effect the other way, or a change in a side signal; inactive means no such curve, though single readings can be large or run the other way; the % refers to the polarisation; further: potency means the concentration at half of the fitted maximal effect
KCNH2 WT inh – inhibitors of human wildtype KCNH2 potassium channel; U2OS, BacMam KCNH2, thallium flux FluxOr; active compounds read low; AID 720551; Q12809; activity change, % at 1.84 µM; 340,000 compounds, 0.37% hits;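 active means maximum activity change below -70%; inconclusive means maximum activity change between -70% and -50%; inactive means maximum activity change above -50%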
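U2OS cells were transduced with wild-type KCNH2 virus (2.03 x 10^8 / mL) for 4 h at room temperature, then cultured overnight at 37 C. Thallium flux was read with FluxOr dye. Rate constants were normalized to DMSO controls.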
Tb PGK inh – T. brucei PGK inhibition; AID 602233; P07378; 380,000 compounds, 0.043% hits; PGK/GAPDH coupled, Kinase-Glo luminescence, 60 min; Potency, µM (titrated, usually from 57.5 µM), without a hit: at the top dose activity change, negative = inhibition, usual class: inhibitors; further: potency means the concentration at half of the fitted maximal effect; nearly all actives have a fitted effect of over 60% in size
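Recombinant glycosomal PGK reaction used 1,3-bisphosphoglycerate generated in-well by GAPDH (100nM final) in 100mM TEA pH 7.6, 5mM MgCl2, 0.01% Tween-20. After 60 minutes at room temperature, ATP was read by Kinase-Glo Plus luminescence end-point.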
GCN5L2 inh – GCN5L2 (KAT2A) acetyltransferase inhibition. Q92830. GCN5L2 HAT assay, ThioGlo1 CoA-SH fluorescence. Potency, µM (titrated, usually from 58.9 µM), for the others: at the top dose activity change, negative = inhibition, actives largely listed as inhibitors. 390,000 compounds, 0.21% hits. AID 504327; further: potency means the concentration at half of the fitted maximal effect
Target sequence (Q92830 whole entry, looked up): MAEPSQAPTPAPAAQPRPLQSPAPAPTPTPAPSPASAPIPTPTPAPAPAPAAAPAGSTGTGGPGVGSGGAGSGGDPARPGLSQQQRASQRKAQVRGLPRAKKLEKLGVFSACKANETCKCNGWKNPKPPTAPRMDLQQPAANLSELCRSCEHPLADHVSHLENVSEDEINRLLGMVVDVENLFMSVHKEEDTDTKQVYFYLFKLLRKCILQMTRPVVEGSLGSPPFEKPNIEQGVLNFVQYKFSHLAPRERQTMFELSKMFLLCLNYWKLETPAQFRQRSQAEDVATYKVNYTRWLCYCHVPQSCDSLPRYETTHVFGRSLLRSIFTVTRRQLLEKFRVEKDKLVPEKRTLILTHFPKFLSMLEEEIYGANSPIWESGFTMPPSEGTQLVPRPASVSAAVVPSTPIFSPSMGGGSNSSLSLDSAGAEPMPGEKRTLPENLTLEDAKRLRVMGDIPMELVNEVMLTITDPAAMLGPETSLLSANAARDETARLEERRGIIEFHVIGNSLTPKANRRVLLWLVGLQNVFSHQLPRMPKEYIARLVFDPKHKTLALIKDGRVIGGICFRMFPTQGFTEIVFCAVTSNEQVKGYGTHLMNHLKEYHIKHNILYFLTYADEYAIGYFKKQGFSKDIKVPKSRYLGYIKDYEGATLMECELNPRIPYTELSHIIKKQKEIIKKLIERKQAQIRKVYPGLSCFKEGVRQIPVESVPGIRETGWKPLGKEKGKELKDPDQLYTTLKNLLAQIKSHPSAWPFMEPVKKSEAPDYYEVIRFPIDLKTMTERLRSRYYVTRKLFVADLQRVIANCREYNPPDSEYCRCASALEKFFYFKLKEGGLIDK
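Preincubate 20nM GCN5L2 with compound 15 min, RT → add 50uM ThioGlo1 + 75uM H3(1-25) + 70uM acetyl-CoA → read fluorescence 0 and 20 min. Primary qHTS; fluorescent artifacts likely.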
* = called active by the depositor; i = inactive; ? = inconclusive; / = no result shown; ! = not active in a repeat; [ ] = dose if it differs, or a comment. Most compounds without a hit are left out; they make up all but 1.2% or so of the library. Unless noted, the call rests on the fitted dose curve; in most records, active means well fitted curve in the direction sought with a large enough effect; inconclusive means small, poorly fitted or top-dose-only effect, or another doubt; inactive means no such curve, though single readings can be large; an effect the other way counts as inactive or inconclusive. On the % scale 0 is the no-effect control and ±100 the full control effect.

SMILES | KCNH2 3.1 inh | RGS4 inh | Pin1 inhibitor | KCNH2 WT inh | Tb PGK inh | GCN5L2 inh
OCCN1CCN(c2nc(-c3ccccc3)c3cc(Br)ccc3n2)CC1 | -71* | -2% | ? | -30 | 6% | -6%
O=S(=O)(NCCc1csc2nc(-c3ccccc3)nn12)c1ccc(Oc2ccccc2)cc1 | / | -1% | 0% | / | -2% | -5%
O=C(COC(=O)c1oc2ccccc2c1COc1ccccc1)NCCN1C(=O)CSC1=O | -2 | -11% | 4% | -3 | i | 0%
CCc1ccc(CN(C(=O)c2cc(=O)c3ccc(C)cc3o2)C2CCS(=O)(=O)C2)cc1 (configuration not stated) | / | -35% | -2% | / | 9% | -3%
COC(=O)c1cc(S(=O)(=O)NCC2CCN(Cc3ccc(F)cc3)CC2)c[nH]1 | -45 | 24%[11.4 µM] | -13% | 48 | -1% | -9%
Cc1cccc(C(=O)NC2CC3CCCC(C2)N3S(=O)(=O)c2ccccc2)c1 (configuration not stated) | -72* | -10% | 1% | ? | 9%[11.5 µM] | -7%
O=C(CCCC(=O)N1CCN(c2ccc([N+](=O)[O-])cc2)CC1)c1ccccc1 | -95* | -20% | 8% | -88* | i | -2%
Cc1ccc(-c2csc(N3CCN(CCCn4c(-c5ccncc5)nc5ccccc54)CC3)n2)cc1 | -25 | -10% | 19% | -7 | -8% | -4%
O=C(c1ccccc1)c1ccc(OCC(O)CN2CCN(Cc3ccccc3)CC2)cc1 (configuration not stated) | -85* | 5% | 1% | -19 | 0% | -8%
O=C(Cn1cc(SCc2ccc(Cl)cc2)c2ccccc21)N1CCCC1 | / | 12% | 36% | / | 8% | -14%
Oc1cc2cc(CCN3CCN(c4nsc5ccccc45)CC3)c(Cl)cc2[nH]1 | / | / | / | / | / | -7%
CCc1c(C)c2ccc3c(c2oc1=O)CN(Cc1ccccc1)CO3 | / | -16% | -4% | / | 0% | ?
O=C(O)C(S)[C@@H](S)C(=O)O (some centres not stated) | / | / | / | / | / | 7.1µM*
COc1cc(OC)cc(C(=O)Nc2ccc(Nc3ccccc3)cc2)c1 | -86* | -2% | 8% | 0 | -13% | 1%
CCOc1ccc(-n2nc(CO)c(C(=O)NCc3cccs3)n2)cc1 | / | 16% | ? | / | 11% | -7%
CN1CCc2cc(Cl)c(O)cc2[C@@H](c2ccccc2)C1 | ? | 3µM*! | -6% | 0 | 5% | -7%
CN(Cc1ccccc1)C(=O)c1ncn(Cc2ccccc2)c1C(=O)N(C)Cc1ccccc1 | -72* | 7% | 6% | 4 | -8% | -3%
C/C1=C\[C@@H](O)C(C(C)C)C(OC(=O)c2ccc(O)cc2)C/C(C)=C/CC1 (some centres not stated) | / | / | / | / | / | -6%
CC/C=C\C/C=C\C/C=C\C/C=C\C/C=C\CCCCCC(=O)O | / | 21µM* | / | / | / | 10%
Cc1ccc(-c2csc(NC(=O)c3cccc(S(=O)(=O)N4CCN(C)CC4)c3)n2)cc1 | -79* | 4% | 5% | -2 | 1% | -1%
Cc1ccc(-n2nc(C)c3c(C)c(CCC(=O)NCc4ccccc4)c(C)nc32)cc1 | -107* | -11% | 3% | -4 | -8% | -3%
O=C(Nc1ccc(Br)cc1)C1CCN(c2ncccn2)CC1 | / | -4% | -8% | / | 7% | -5%
C=CCn1c(SCC(=O)NC2CCCCC2)nc2ccccc2c1=O | 6 | -11% | -6% | ? | -2% | 0%
Cc1ccc(C)c(CNC(=O)c2sc3ncnc(N(C)C4CCCCC4)c3c2C)c1 | / | 16% | 23% | / | / | -11%
Cc1ccc(NC(=O)c2ncn(CCCNCCCN(C)C)n2)cc1C | 10 | 22% | -2% | -10 | -9% | /
SMILES | KCNH2 3.1 inh | RGS4 inh | Pin1 inhibitor | KCNH2 WT inh | Tb PGK inh | GCN5L2 inh
CCOc1cc(N2CCOCC2)c(OCC)cc1NC(=O)Cc1ccccc1OC | 18 | ? | 2% | 4 | -4% | 28µM*
CC1CCc2onc(C(=O)N3CCN(c4ccccc4)CC3)c2C1 (configuration not stated) | / | 0% | 1% | / | i | -3%
Cc1nc(N2CCN(c3ccccn3)CC2)c2c(C)c(C(=O)Nc3c(F)cc(F)cc3Br)sc2n1 | -95* | 13% | 44% | -28 | 1% | -21%
C[C@@H]1C(=O)O[C@@H]1[C@@H](C)CO[Si](c1ccccc1)(c1ccccc1)C(C)(C)C | / | 4% | -2% | / | / | /
CCOc1ccc(S(=O)(=O)N2CCN(c3ccccc3)CC2)cc1C(N)=O | / | 1% | -4% | / | -2% | -1%
O=C(CN1CCCN(S(=O)(=O)c2ccc(Br)cc2)CC1)Nc1cccc(C(F)(F)F)c1 | / | -26% | 6% | / | i | -7%
Cc1ccc(C(=O)NC(=S)Nc2ccccc2N2CCCC2)cc1[N+](=O)[O-] | 5 | -35% | -3% | -6 | -7% | -8%
CCc1ccc(NC(=O)C(=O)NCCc2csc(-c3cccc(F)c3)n2)cc1 | / | -18% | 12% | / | i | 3%
COC(=O)C(CCCCNC(=O)c1ccc([N+](=O)[O-])cc1)NC(=O)c1ccc([N+](=O)[O-])cc1 (configuration not stated) | -93* | 23% | -7% | ? | -4% | -2%
CCn1c(C)c(C)c2cc(C(=O)NCC(C)c3ccccc3)ccc21 (configuration not stated) | / | -32% | ? | / | -9% | -29%
O=C(Nc1ccnn1C1CCN(CCCc2ccccc2)CC1)c1ccccc1Cl | -112* | 14% | -3% | -120* | -5% | 3%
CN(C)c1ccc(N=Nc2nc3ccccc3n2C)cc1 | -22 | 4% | 24% | -2 | 14µM* | -13%
CCOC(=O)c1ccccc1OCc1cc(C2Nc3ccccc3C(=O)N2c2cccc3ccccc23)ccc1OC (configuration not stated) | / | 2% | 4% | / | / | /
Cc1cccc(Cn2ncc3c4sc(C)cc4n(C)c3c2=O)c1 | / | / | 2% | / | / | /
Cc1ccc(C(=O)N2CCN(c3ccc(NC(=O)c4ccc5c(c4)OCCO5)cc3)CC2)cc1 | -93* | -8% | 3% | -20 | -8% | -4%
COc1cc(CCC(=O)OCC(=O)c2ccc[nH]2)cc(OC)c1OC | -2 | 3% | -1% | -94* | -10% | -2%
Cc1ccc(NC(=O)C2CCN(C(=O)[C@@H]3Cc4ccccc4CN3)CC2)cc1 | -46 | -10%[56.9 µM] | -12% | -2 | 0% | -6%
CN1CCN(CC(O)COC(c2ccc(Cl)cc2)c2ccc(Cl)cc2)CC1 (configuration not stated) | -94* | -10% | 1% | 9 | i | -9%
COc1ccccc1C(=O)N1CCc2ccccc21 | -73* | -2% | -2% | -10 | 2% | 2%
O=C1Nc2cc(Cl)c(Cl)cc2N(O)N1c1ccc(Cl)c(Cl)c1 | -107* | 7% | 6% | -19 | -7%[11.5 µM] | -12%
CCCCCCNC(=O)N[C@@H](C(=O)NCCC[C@H]1CN2C(=NC[C@@H]2Cc2ccccc2)N1CCc1cccc(OC)c1)C(C)C | 12 | ? | -1% | 1 | -3% | 40µM*
COc1ccc(C(OCC(O)CN(C)C2CCCCC2)c2ccc(OC)cc2)cc1 (configuration not stated) | -44 | 2% | 2% | 0 | 7% | -6%
